This passage reports composite z-score, composite Z-score and z-score results from PubChem BioAssay.

SMILES strings stand for the structures. Calls of active or inactive are those of the source.

In one assay the target is Albumin (Bos taurus) (UniProt P02769). The experiment in a line: compounds binding labelled BSA control protein – biochemical, small-molecule microarray, Alexa647 label, 635/667 nm fluorescence, artefact control for SMM control protein annotation, profiling panel (AID 1118).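 Further: score merges 667 nm emission intensity and signal-to-noise per printed compound spot.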 Particulars: BSA-A647 binding, fluorescence 635 nm, higher = more signal.
Albumin (Bos taurus), sequence (P02769 whole entry, looked up): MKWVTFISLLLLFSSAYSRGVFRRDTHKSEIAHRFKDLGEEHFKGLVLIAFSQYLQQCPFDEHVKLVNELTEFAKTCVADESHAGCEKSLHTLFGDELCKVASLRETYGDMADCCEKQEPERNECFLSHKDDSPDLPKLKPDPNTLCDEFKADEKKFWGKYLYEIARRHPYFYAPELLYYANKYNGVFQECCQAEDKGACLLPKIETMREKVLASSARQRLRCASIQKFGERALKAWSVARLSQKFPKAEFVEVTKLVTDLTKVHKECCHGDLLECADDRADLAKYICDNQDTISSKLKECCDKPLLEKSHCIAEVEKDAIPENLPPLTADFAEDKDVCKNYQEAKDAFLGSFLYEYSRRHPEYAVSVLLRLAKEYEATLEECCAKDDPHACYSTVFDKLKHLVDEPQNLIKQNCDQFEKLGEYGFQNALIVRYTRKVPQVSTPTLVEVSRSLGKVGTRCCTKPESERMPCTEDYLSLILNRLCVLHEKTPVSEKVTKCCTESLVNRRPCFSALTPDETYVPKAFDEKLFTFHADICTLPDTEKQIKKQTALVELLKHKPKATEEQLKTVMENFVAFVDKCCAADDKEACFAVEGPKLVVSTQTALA
Assay [1] in a line: probe aXIP binding to arrayed compounds – biochemical, NeuroSMM set, 635/667 nm fluorescence, primary screen (AID 1119).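 Further: probe is the protein aXip251-270 applied at 1 µg/mL to compound-printed slides; binding of probe to printed compounds measured as 667 nm fluorescence plus signal to noise.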 The conditions noted are these: small-molecule microarray, higher = more signal, called active from +8 up or from −8 down.
A short description of assay [2]: probe aNOTCH3 binding on compound microarray – biochemical, small-molecule microarray, 635/667 nm fluorescence, primary screen (AID 1120).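 Further: probe is a biotin-tagged antibody raised against NOTCH3 rather than NOTCH3 protein; score merges spot fluorescence near 667 nm with spot signal to noise.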 Particulars: higher = more signal.
Assay [3] in a line: probe aNOTCH2 binding on compound microarray – biochemical, small-molecule microarray, 635/667 nm fluorescence, primary screen (AID 1121).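 Further: score merges feature fluorescence read at 667 nm with its signal to noise.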 Particulars: higher = more signal.
Assay [4] deals with Carbonic anhydrase 2 (Homo sapiens) (UniProt P00918). The experiment in a line: compounds binding carbonic anhydrase 2 – biochemical, small-molecule microarray, Alexa647-labelled CAII, profiling panel (AID 1122). Particulars: CAII-A647 binding fluorescence, higher = more signal.
Assay [5] can be described thus: COS7 lysate on small-molecule microarray, probe aHis, 635 nm (AID 1123).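 Further: z-score combines 667nm fluorescence intensity with signal-to-noise per printed compound spot.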 The conditions noted are these: COS7 cell lysate, fluorescence, higher = more signal.
Assay [6] is described as follows: probe aLAP1 signal on lysate-treated microarray – cell lysate, small-molecule microarray, COS7 lysate, primary screen (AID 1124).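 Further: lysate comes from COS7 cells expressing LAP1 and is applied at 0.3 µg/mL; score merges spot fluorescence near 667 nm with signal-to-noise over triplicate slides.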 Particulars: probe aLAP1, fluorescence, higher = more signal.
Another assay relates to Sam68 (KHDRBS1). The experiment in a line: compounds binding KHDRBS1 protein – biochemical, small-molecule microarray, 635 nm fluorescence, primary screen (AID 1125).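 Further: score merges 667 nm channel intensity with signal to noise over triplicate slides.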 The conditions noted are these: higher = more signal.
Assay [7] relates to Chordin-like protein 2 (CHRDL2). The experiment in a line: compounds binding chordin-like 2 – biochemical, small-molecule microarray, 635 nm fluorescence, primary screen (AID 1126).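 Further: printed compound slides probed with Chrdl2 protein at 4 µg/mL for 1 h at 4 C; score merges 667 nm emission intensity with signal to noise over three replicate slides.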 Particulars: fluorescence 635 nm, higher = more signal.
In assay [8] the target is Concanavalin-A (Canavalia ensiformis) (UniProt P02866). The experiment in a line: compounds binding concanavalin A lectin – biochemical, small-molecule microarray, Alexa647 label, 635 nm, artefact control for SMM control protein annotation, primary screen (AID 1127).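 Further: z combines 667 nm emission intensity with signal-to-noise across three replicate slides.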 The conditions noted are these: ConA-A647 binding fluorescence, higher = more signal.
Concanavalin-A (Canavalia ensiformis), sequence (P02866 whole entry, looked up): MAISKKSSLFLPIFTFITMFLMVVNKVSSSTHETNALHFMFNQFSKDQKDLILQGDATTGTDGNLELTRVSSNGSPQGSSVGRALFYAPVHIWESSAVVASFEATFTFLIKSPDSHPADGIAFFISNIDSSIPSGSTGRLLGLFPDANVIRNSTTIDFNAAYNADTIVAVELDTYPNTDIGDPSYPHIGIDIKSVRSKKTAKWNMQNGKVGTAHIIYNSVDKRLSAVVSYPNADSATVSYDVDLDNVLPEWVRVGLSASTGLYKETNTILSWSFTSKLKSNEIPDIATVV
Assay [9] is described as follows: compounds binding Alexa647 anti-His antibody – biochemical, small-molecule microarray, 635 nm fluorescence, artefact control for SMM control protein annotation, primary screen (AID 1128).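 Further: score merges feature fluorescence with signal-to-noise for each printed compound spot.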 Particulars: higher = more signal.
Assay [10] deals with Human papillomavirus type 1a E7 protein (residues 1-88). Briefly: HPV1a E7 small-molecule binders, primary screen, biochemical, small-molecule microarray, residues 1-88, 635 nm (AID 1129). The conditions noted are these: small-molecule microarray binding, fluorescence 635 nm; higher = more signal.
Assay [11] addresses Focal adhesion kinase 1 (Homo sapiens) (UniProt Q05397). Briefly: PTK2 protein binding on printed compound slides – biochemical, small-molecule microarray, 635/667 nm fluorescence, BSA, DTT, primary screen (AID 1130).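 Further: composite of spot emission at 667 nm and signal to noise over triplicate slides.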 The conditions noted are these: 635 nm fluorescence, higher = more signal.
Assay [12] deals with Fibrinogen (Alexa647-labelled). The experiment in a line: Alexa647-fibrinogen binding to printed small molecules – biochemical, small-molecule microarray, 635/667 nm fluorescence, artefact control for SMM control-protein annotation, profiling panel (AID 1131).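 Further: z-score merges 667 nm fluorescence with per-spot signal-to-noise over triplicate slides.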 The conditions noted are these: fibrinogen-A647 binding fluorescence, higher = more signal.
For assay [13], the target named is Follistatin (Homo sapiens) (UniProt P19883). The experiment in a line: FST protein binding to printed compounds – biochemical, small-molecule microarray, 635/667 nm fluorescence, primary screen (AID 1132). Particulars: 635 nm fluorescence, higher = more signal.
Follistatin (Homo sapiens), sequence (P19883 whole entry, looked up): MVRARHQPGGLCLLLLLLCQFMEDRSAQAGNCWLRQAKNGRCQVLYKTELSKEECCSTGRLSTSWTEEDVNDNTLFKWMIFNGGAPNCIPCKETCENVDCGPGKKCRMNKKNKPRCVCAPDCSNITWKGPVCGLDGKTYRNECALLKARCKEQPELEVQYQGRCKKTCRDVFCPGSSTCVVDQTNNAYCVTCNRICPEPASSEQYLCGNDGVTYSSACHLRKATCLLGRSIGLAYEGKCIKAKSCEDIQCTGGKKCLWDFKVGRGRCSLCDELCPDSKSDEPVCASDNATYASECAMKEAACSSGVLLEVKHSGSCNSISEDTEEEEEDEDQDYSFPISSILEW
For assay [14], the target named is Fibroblast growth factor 2 (Homo sapiens) (UniProt P09038). The experiment in a line: basic fibroblast growth factor binding to printed compounds – biochemical, small-molecule microarray, 635/667 nm fluorescence, primary screen (AID 1133). Particulars: FGF2, fluorescence 635/667, higher = more signal.
Fibroblast growth factor 2 (Homo sapiens), sequence (P09038 whole entry, looked up): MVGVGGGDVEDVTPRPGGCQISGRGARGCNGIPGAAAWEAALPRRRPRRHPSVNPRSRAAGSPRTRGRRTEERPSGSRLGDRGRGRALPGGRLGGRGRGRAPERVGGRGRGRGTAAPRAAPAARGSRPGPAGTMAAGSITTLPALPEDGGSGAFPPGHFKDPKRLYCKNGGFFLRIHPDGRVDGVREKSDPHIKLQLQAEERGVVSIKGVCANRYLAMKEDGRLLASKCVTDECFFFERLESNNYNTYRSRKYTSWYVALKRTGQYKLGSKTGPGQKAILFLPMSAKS
Assay [15] is described as follows: JC-1 mitochondrial potential readout, lung cancer cells – cell-based, A549, JC-1 fluorescence, basal, 24 h, 100 nL, profiling panel (AID 1138).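 Further: A549 lung adenocarcinoma cells under basal conditions with no added stimulus; test concentration not given here.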 Particulars: higher = more signal.
For a further assay, the system named is Lefty1. Briefly: Lefty1 protein binding to printed compounds – biochemical, small-molecule microarray, 635/667 nm fluorescence, primary screen (AID 1139). The conditions noted are these: fluorescence 635/667, higher = more signal.
Assay [16] deals with wheat germ agglutinin (Triticum aestivum), Alexa647-labelled. Briefly: Alexa647-WGA lectin binding to printed small molecules – biochemical, small-molecule microarray, 635/667 nm fluorescence, artefact control for SMM control-protein annotation, profiling panel (AID 1140).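 Further: score merges 667 nm feature emission with signal to noise over triplicate slides.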 Particulars: WGA-A647 binding, 635 nm fluorescence, higher = more signal.
The target of assay [17] is Luciferin 4-monooxygenase (Photinus pyralis) (UniProt P08659). The experiment in a line: inhibition of purified Photinus pyralis luciferase – biochemical, luminescence, purified enzyme, 2006 set, primary screen (AID 1141).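 Further: cell-free assay with purified firefly luciferase at 100 ng per well in PBS; test concentration not given here.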 Particulars: purified firefly luciferase, SteadyGlo luminescence, 30 min; higher = more signal, called active from +8 up or from −8 down.
Luciferin 4-monooxygenase (Photinus pyralis), sequence (P08659 whole entry, looked up): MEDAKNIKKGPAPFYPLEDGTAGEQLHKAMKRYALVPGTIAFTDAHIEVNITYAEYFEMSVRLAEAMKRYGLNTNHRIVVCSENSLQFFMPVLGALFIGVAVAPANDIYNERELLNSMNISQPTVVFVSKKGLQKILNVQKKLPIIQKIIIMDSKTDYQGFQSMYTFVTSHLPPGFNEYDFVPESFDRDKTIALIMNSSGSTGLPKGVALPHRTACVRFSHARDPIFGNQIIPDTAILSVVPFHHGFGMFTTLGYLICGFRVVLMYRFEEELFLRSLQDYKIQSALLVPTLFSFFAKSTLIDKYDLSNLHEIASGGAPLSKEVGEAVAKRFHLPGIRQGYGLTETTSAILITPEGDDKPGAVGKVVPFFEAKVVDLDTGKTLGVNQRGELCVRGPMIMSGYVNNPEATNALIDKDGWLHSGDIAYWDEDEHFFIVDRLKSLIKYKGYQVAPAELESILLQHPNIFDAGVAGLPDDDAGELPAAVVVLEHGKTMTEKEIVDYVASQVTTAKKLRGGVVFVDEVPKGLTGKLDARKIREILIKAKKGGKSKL

Focal adhesion kinase 1 (Homo sapiens), sequence (Q05397 whole entry, looked up): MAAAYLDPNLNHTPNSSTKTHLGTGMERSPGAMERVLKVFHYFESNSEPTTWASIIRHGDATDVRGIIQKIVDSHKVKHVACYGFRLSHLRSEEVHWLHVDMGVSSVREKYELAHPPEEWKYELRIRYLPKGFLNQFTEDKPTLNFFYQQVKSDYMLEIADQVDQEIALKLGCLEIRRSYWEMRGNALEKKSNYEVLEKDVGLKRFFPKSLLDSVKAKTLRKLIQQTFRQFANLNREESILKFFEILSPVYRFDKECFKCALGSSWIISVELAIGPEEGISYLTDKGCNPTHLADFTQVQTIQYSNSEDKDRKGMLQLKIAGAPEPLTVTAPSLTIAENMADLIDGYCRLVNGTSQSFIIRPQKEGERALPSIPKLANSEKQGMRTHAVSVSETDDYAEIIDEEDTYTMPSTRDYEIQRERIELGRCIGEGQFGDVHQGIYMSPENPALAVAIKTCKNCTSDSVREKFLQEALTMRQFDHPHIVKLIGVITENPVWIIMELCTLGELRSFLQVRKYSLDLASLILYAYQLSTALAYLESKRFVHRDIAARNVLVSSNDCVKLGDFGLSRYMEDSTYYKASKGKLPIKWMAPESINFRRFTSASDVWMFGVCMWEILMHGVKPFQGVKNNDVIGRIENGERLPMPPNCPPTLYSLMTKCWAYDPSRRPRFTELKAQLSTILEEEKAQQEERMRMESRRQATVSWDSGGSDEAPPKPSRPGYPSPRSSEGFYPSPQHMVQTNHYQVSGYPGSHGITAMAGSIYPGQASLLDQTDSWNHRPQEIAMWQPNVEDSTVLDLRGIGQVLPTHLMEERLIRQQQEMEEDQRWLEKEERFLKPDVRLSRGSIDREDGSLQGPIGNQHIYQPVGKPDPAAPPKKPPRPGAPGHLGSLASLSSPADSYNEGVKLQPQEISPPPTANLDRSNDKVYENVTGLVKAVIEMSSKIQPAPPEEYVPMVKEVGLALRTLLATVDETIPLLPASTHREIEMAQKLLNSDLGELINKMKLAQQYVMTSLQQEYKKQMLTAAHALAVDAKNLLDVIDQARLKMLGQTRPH

Regarding `[N-]=[N+]=NCc1ccccc1[C@H]1OC(c2ccc(OCCCO)cc2)=N[C@@]1(Cc1ccccc1N=[N+]=[N-])C(=O)NCc1ccccc1`, the composite z-score with Albumin (Bos taurus) was found to be 0.763; in [2] it was 0.286; in assay [3], 0.0243; in [4] it was 0.579; in assay [5], 1.65; in assay [6] it was 0.174. In addition, the composite z-score is 1.31 with Sam68 (KHDRBS1); -0.633 in assay [7]; 1.12 in [8]; 0.859 in [9]; 1.18 in assay [10]; 0.636 in assay [11]. Besides, the composite z-score in assay [12] was 0.82; in assay [13], 1.03; in [14], 0.299; in the assay with Lefty1, 0.0912; in [16], 1. For the same compound, the composite Z-score in assay [1] is 0.945 (inactive). Also, the z-score was 0.623 in [15] and -1.17 (inactive) in assay [17].
Take `O=C1C2C=CC(C(O)c3ccccc3)N(n3cnnc3)C2C(=O)N1Cc1ccccc1` (stereo not given): the composite z-score was 0.878 with Albumin (Bos taurus); 0.0562 in [2]; -0.0136 in assay [3]; 0.565 in assay [4]; 0.775 in assay [5]; -0.333 in assay [6]. The composite z-score with Sam68 (KHDRBS1) is -0.493; in [7] it was 0.0921; in [8] it was 0.161; in assay [9], 0.0968; in assay [10], 0.561; in assay [11], 0.321. For the same compound, the composite z-score in assay [12] was 0.249; in assay [13], 0.438; in assay [14], -0.0128; in the assay with Lefty1, -0.497; in [16], -0.164. The composite Z-score in [1] is 0.0912 (inactive). In addition, the z-score is 0.348 in assay [15] and -1.55 (inactive) in assay [17].
Regarding `COc1cc(CO)cc(I)c1O[C@H]1C=C(C(=O)NCCO)C[C@@H](NCCc2c[nH]c3ccccc23)[C@@H]1O`, the composite z-score is 0.544 in the assay with Albumin (Bos taurus); 0.124 in assay [2]; -0.121 in [3]; 0.412 in [4]; 0.414 in assay [5]; 0.128 in assay [6]. In addition, the composite z-score was 1.12 with Sam68 (KHDRBS1); 0.685 in assay [7]; 0.649 in assay [8]; 0.876 in assay [9]; 0.579 in assay [10]; -0.0981 in assay [11]. Further, the composite z-score in assay [12] was determined as 0.824; in assay [13], 0.792; in assay [14], 0.243; in the assay on Lefty1, 0.28; in assay [16] it was 1.21. For the same compound, in assay [1], the composite Z-score is 0.256 (inactive). The z-score is 0.898 in [15] and 0.47 (inactive) in assay [17].
For `COCCOC(=O)N1C(=O)[C@@]2(c3cc(C#CCNC(N)=O)ccc31)[C@H](C(=O)N1CCCCCCC1)[C@H]1C(=O)O[C@H](c3ccccc3)[C@H](c3ccccc3)N1[C@@H]2c1ccccc1OCCO`, the composite z-score with Albumin (Bos taurus) turned out to be 0.328; in assay [2] it was 0.555; in [3], 0.0231; in assay [4], 0.171; in assay [5], 0.963; in [6], 0.417. Further, the composite z-score with Sam68 (KHDRBS1) amounted to 1.14; in assay [7], 0.573; in assay [8] it was 1.08; in assay [9], 0.455; in [10] it was 1.14; in [11], 0.784. The composite z-score stood at 0.47 in assay [12]; 1.33 in assay [13]; 0.385 in [14]; 1.21 with Lefty1; 0.835 in assay [16]. Moreover, the composite Z-score in [1] is 1.01 (inactive). Besides, the z-score was -0.751 in [15] and -0.201 (inactive) in assay [17].
Turning to `C[C@H]1C2[C@H](Cc3ccccc3)NC(=O)[C@]23C(=O)N[C@H](Cc2ccccc2)C(=O)N[C@@H](Cc2ccccc2)C(=O)NC/C=C\C/C=C/C3[C@@H]2O[C@]12C` (stereo not given in full), the composite z-score with Albumin (Bos taurus) was 0.992; in assay [2], 0.36; in assay [3] it was -0.0942; in [4], 0.742; in assay [5], 0.0046; in [6], 0.0901. For the same compound, the composite z-score is -0.221 with Sam68 (KHDRBS1); 0.371 in assay [7]; -1.08 in [8]; 0.133 in assay [9]; -0.318 in assay [10]; 0.838 in assay [11]. Besides, the composite z-score is -1.84 in [12]; 0.162 in assay [13]; 0.0748 in assay [14]; -0.0066 with Lefty1; -0.125 in assay [16]. The composite Z-score in [1] was 0.448 (inactive). Further, the z-score in assay [15] is 0.298; in assay [17] it was -1.06 (inactive).
